From PubChem BioAssay (NCATS)
Results filed as inconclusive are left out. A call without a number means that no potency is given here. Activity calls are given as the source filed them. Calls come from the whole dose curve; as a rule, active = well fitted curve in the direction sought with a large enough effect; inconclusive = small, poorly fitted or top-dose-only effect, or another doubt; inactive = no such curve, though single readings can be large; an effect the other way counts as inactive or inconclusive.

Tests used:
[1] = Quantitative High-Throughput drug screen in 47 multiple myeloma cell lines against the NCATS MIPE library collection: KMM1_JCRB cell viability assay (AID 1918960); note: nearly all actives have a fitted effect of over 30% in size; note: potency is the fitted concentration of half-maximal effect
How it was run: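 Luminescence from CellTiter-Glo, taken after 5 min at room temperature, reports cellular ATP as viability. Cells (500 per well) had been treated 48 h at 37 °C with MIPE 4.0 compounds, scaled between DMSO and medium-only controls.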

[2] = Quantitative High-Throughput drug screen in 47 multiple myeloma cell lines against the NCATS MIPE library collection: KHM11_PLB cell viability assay (AID 1918962); note: nearly all actives have a fitted effect of over 35% in size; note: potency is the fitted concentration of half-maximal effect
How it was run: (§1)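 Inhibition of cell viability is measured here. Each line was plated at 500 cells per well, treated with MIPE 4.0 drugs, kept 48 hours at 37C, then assayed for ATP content by CellTiter-Glo luminescence.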

[3] = Quantitative High-Throughput drug screen in 47 multiple myeloma cell lines against the NCATS MIPE library collection: JIM3_ECACC cell viability assay (AID 1918963; note: nearly all actives have a fitted effect of over 35% in size; note: potency is the fitted concentration of half-maximal effect)
How it was run: as §1

[4] = Quantitative High-Throughput drug screen in 47 multiple myeloma cell lines against the NCATS MIPE library collection: INA6_PLB cell viability assay (AID 1918965; note: nearly all actives have a fitted effect of over 55% in size; note: potency is the fitted concentration of half-maximal effect)
How it was run: (§2)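 qHTS of the MIPE 4.0 collection: 500 myeloma cells/well, 48 h drug exposure at 37C in 5% CO2, then CellTiter-Glo for 5 min at room temperature before luminescence reading.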

[5] = Quantitative High-Throughput drug screen in 47 multiple myeloma cell lines against the NCATS MIPE library collection: H1112_PLB cell viability assay (AID 1918967; note: nearly all actives have a fitted effect of over 30% in size; note: potency is the fitted concentration of half-maximal effect)
How it was run: (§3)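 Steps: seed 500 cells per well; pin-transfer MIPE 4.0 library; incubate 48 h at 37C, 5% CO2, humidified; add CellTiter-Glo, 5 min room temperature; read luminescence.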

[6] = Quantitative High-Throughput drug screen in 47 multiple myeloma cell lines against the NCATS MIPE library collection: Karpas25_ECACC cell viability assay (AID 1918968; note: nearly all actives have a fitted effect of over 35% in size; note: potency is the fitted concentration of half-maximal effect)
How it was run: as §3

[7] = Quantitative High-Throughput drug screen in 47 multiple myeloma cell lines against the NCATS MIPE library collection: KMS27_JCRB cell viability assay (AID 1918970); details: KMS27 myeloma cells, CellTiter-Glo ATP viability, 48 h; viability (% of DMSO): at 45.8 µM (top of the series); note: nearly all actives have a fitted effect of over 30% in size; note: potency is the fitted concentration of half-maximal effect
How it was run: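 Myeloma cells (500 per well) were exposed to MIPE 4.0 compounds for 48 h at 37 °C, 5% CO2; viability was read as ATP luminescence with CellTiter-Glo, normalized to DMSO-only (100%) and media-only (0%) wells.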

[8] = Quantitative High-Throughput drug screen in 47 multiple myeloma cell lines against the NCATS MIPE library collection: KMS12BM_JCRB cell viability assay (AID 1918971); note: nearly all actives have a fitted effect of over 35% in size; note: potency is the fitted concentration of half-maximal effect
How it was run: (§4)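 We plated 500 myeloma cells per well, pinned in MIPE 4.0 compounds, and incubated for 48 hours at 37C. ATP was then quantified with CellTiter-Glo, with DMSO and media-only wells defining 100% and 0%.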

[9] = Quantitative High-Throughput drug screen in 47 multiple myeloma cell lines against the NCATS MIPE library collection: MM1S_ATCC cell viability assay (AID 1918980); note: nearly all actives have a fitted effect of over 45% in size; note: potency is the fitted concentration of half-maximal effect
How it was run: (§5)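 Viability after 48 h drug exposure was measured as ATP-dependent luminescence. Cells, 500 per well, sat at 37 °C under 5% CO2; DMSO wells set 100%, media-only wells 0%.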

[10] = Quantitative High-Throughput drug screen in 47 multiple myeloma cell lines against the NCATS MIPE library collection: JJN3_DSMZ cell viability assay (AID 1918966; note: nearly all actives have a fitted effect of over 50% in size; note: potency is the fitted concentration of half-maximal effect)
How it was run: as §3

[11] = Quantitative High-Throughput drug screen in 47 multiple myeloma cell lines against the NCATS MIPE library collection: KMS12PE_JCRB cell viability assay (AID 1918972); note: nearly all actives have a fitted effect of over 30% in size; note: potency is the fitted concentration of half-maximal effect
How it was run: as §2

[12] = Quantitative High-Throughput drug screen in 47 multiple myeloma cell lines against the NCATS MIPE library collection: MMM1_PLB cell viability assay (AID 1918976)
How it was run: as §5

[13] = Quantitative High-Throughput drug screen in 47 multiple myeloma cell lines against the NCATS MIPE library collection: NCIH929_DSMZ cell viability assay (AID 1918978); note: nearly all actives have a fitted effect of over 35% in size; note: potency is the fitted concentration of half-maximal effect
How it was run: as §5

[14] = Quantitative High-Throughput drug screen in 47 multiple myeloma cell lines against the NCATS MIPE library collection: KMS26_JCRB cell viability assay (AID 1918975); note: nearly all actives have a fitted effect of over 45% in size; note: potency is the fitted concentration of half-maximal effect
How it was run: as §4

[15] = Quantitative High-Throughput drug screen in 47 multiple myeloma cell lines against the NCATS MIPE library collection: OCIMY1_PLB cell viability assay (AID 1918979); note: nearly all actives have a fitted effect of over 35% in size; note: potency is the fitted concentration of half-maximal effect
How it was run: as §5

[16] = Quantitative High-Throughput drug screen in 47 multiple myeloma cell lines against the NCATS MIPE library collection: JIM1_ECACC cell viability assay (AID 1918964)
How it was run: as §3

[17] = Quantitative High-Throughput drug screen in 47 multiple myeloma cell lines against the NCATS MIPE library collection: KMS21BM_JCRB cell viability assay (AID 1918974); details: ATP luminescence, 48 h; viability: at 45.8 µM (top of the series); note: potency is the fitted concentration of half-maximal effect
How it was run: as §3

[18] = Quantitative High-Throughput drug screen in 47 multiple myeloma cell lines against the NCATS MIPE library collection: MOLP8_DSMZ cell viability assay (AID 1918977); note: nearly all actives have a fitted effect of over 45% in size
How it was run: as §5

[19] = Quantitative High-Throughput drug screen in 47 multiple myeloma cell lines against the NCATS MIPE library collection: KMS20_JCRB cell viability assay (AID 1918973); note: nearly all actives have a fitted effect of over 45% in size
How it was run: as §3

SMILES | Potency [1] | Potency [2] | Potency [3] | Potency [4] | Potency [5] | Potency [6] | Potency [7] | Potency [8] | Potency [9] | Potency [10] | Potency [11] | Potency [12] | Potency [13] | Potency [14] | Potency [15] | Potency [16] | viability [17] | Potency [18] | Potency [19] | Potency [17]
O=C(O)C1=CC(O)C(O)[C@H](O)C1 (some centres undefined) | inactive | inactive | inactive | inactive | inactive | inactive | inactive | inactive | inactive |  |  |  |  |  |  |  |  |  |  | 
Cc1ccc(NC(=O)c2ccc(CN3CCN(C)CC3)cc2)cc1Nc1nc(-c2cccnc2)cs1 | 16.6 µM (active) | 7.43 µM (active) | 14.8 µM (active) | 5.26 µM (active) |  |  | 20.9 µM (active) | 23.5 µM (active) |  | 16.6 µM (active) | 18.7 µM (active) | 18.7 µM (active) | 23.5 µM (active) |  |  |  |  |  |  | 
NCC1CCC(C(=O)O)CC1 (centres undefined) | inactive | 4.18 µM (active) | inactive | inactive | inactive | inactive | inactive | inactive |  |  | inactive | 0.0148 µM (active) | inactive | inactive | inactive |  |  |  |  | 
O=C(c1ccc(F)c(F)c1Nc1ccc(I)cc1F)N1CC(O)([C@H]2CCCCN2)C1 | 11.8 µM (active) | 0.0372 µM (active) | 14.8 µM (active) | 10.5 µM (active) | 16.6 µM (active) | 16.6 µM (active) | 0.264 µM (active) | 23.5 µM (active) | 18.7 µM (active) |  | 16.6 µM (active) |  | 14.8 µM (active) | 23.5 µM (active) |  |  |  |  |  | 
CC[C@H](C)n1cc(C)c2c(C(=O)NCc3c(C)cc(C)[nH]c3=O)cc(-c3ccc(N4CCNCC4)nc3)cc21 | inactive | 29.6 µM (active) |  | 18.7 µM (active) |  | 23.5 µM (active) |  |  | 0.935 µM (active) |  | inactive |  |  |  | 26.4 µM (active) | inactive |  |  |  | 
COc1cc(CNC(=O)CCCCC=CC(C)C)ccc1O | inactive | inactive | inactive |  | inactive | inactive |  | inactive | inactive |  | inactive |  | 18.7 µM (active) |  | inactive |  |  |  |  | 
CC=C(C(=CC)c1ccc(O)cc1)c1ccc(O)cc1 | 20.9 µM (active) | inactive |  | 16.6 µM (active) |  |  | 11.8 µM (active) | 16.6 µM (active) | 11.8 µM (active) |  | 16.6 µM (active) | 16.6 µM (active) | inactive |  | inactive |  |  |  |  | 
CN[C@@H](C)[C@H]1[C@H](O)C[C@@]2(C)[C@@H]3CC[C@H]4C(C)(C)[C@@H](NC)CC[C@@]45C[C@@]35CC[C@]12C | inactive |  | inactive | inactive | inactive | inactive | inactive |  |  | inactive |  |  | inactive | inactive |  | inactive | 62.4% (active) | inactive |  | 
CCOC(=O)[C@H]1O[C@H]1C(=O)N[C@@H](CC(C)C)C(=O)NCCC(C)C | inactive | inactive |  | inactive | inactive |  | inactive | 10.5 µM (active) |  |  | inactive |  | inactive |  | inactive |  |  | inactive | inactive | 
O=C(CO)N1CCC(c2[nH]nc(-c3ccc(Cl)cc3)c2-c2ccncn2)CC1 | inactive |  | inactive | 11.8 µM (active) | inactive |  |  | 0.935 µM (active) | 20.9 µM (active) | 1.66 µM (active) | inactive | 0.148 µM (active) | inactive |  | inactive | inactive |  | inactive |  | 
Cc1csc(-c2nnc(Nc3ccc(Oc4ncccc4-c4ccnc(N)n4)cc3)c3ccccc23)c1 | 14.8 µM (active) | 23.5 µM (active) |  |  |  |  |  |  | 18.7 µM (active) | 18.7 µM (active) | 20.9 µM (active) |  |  |  |  |  |  |  |  | 18.7 µM (active)
CC[C@H](C=C[C@@H](C)[C@H]1CC[C@H]2[C@@H]3CC=C4C[C@@H](O)CC[C@]4(C)[C@@H]3CC[C@]12C)C(C)C | inactive | inactive |  | 1.62 µM (active) | inactive | inactive |  | inactive | inactive | inactive | inactive |  | inactive |  |  |  |  |  | inactive | 
O=C(O)c1nc(=O)[nH]c(=O)[nH]1 | inactive | inactive |  | inactive | inactive | inactive |  |  | inactive |  | inactive |  |  | inactive |  |  |  |  |  | 
O=C(c1ccc(C(=O)N2CCC(N3CCCC3)CC2)c(Nc2ccccc2)c1)N1CCC(N2CCCC2)CC1 | inactive | inactive | inactive |  | inactive | inactive | inactive |  |  |  | inactive |  | inactive |  |  |  |  | inactive | inactive | inactive
